Here are results for 66 molecules from ChEMBL document CHEMBL4513216, “Probing the Open Global Health Chemical Diversity Library for Multistage-Active Starting Points for Next-Generation Antimalarials” (ACS Infect Dis, 2020).

Out of some 68,000 compounds screened, about 2,700 (4%) showed an effect of 50% or more. The entries come from a sample that favours strong results as a whole.

The test system of the assay is Plasmodium berghei. Description: Screen against P. berghei liver stage (PbLuc), transformed with Luciferase, at 2uM. As to conditions: tested at 2 uM. The class given is functional, HepG2.
As to `NCCn1cc(C(=O)NCc2ccccc2-n2cccn2)nn1`, the INHIBITION is 28.67%. With `CNc1cc(C)nc(NC2CCCN(C3Cc4ccccc4C3)C2)n1` (stereo unspecified) the figure was 8.26%; with `CC(CCc1ccccc1)NC(=O)Nc1cnn(CC(N)=O)c1` (stereo unspecified), 41.72%; with `Cn1cnc2c1CCN(Cc1cccc(C(=O)N3CCCCC3)c1)C2`, 5.91%. In the case of `CC(Cn1cncn1)NC(=O)NCC(C)(C)Cc1ccccc1` (stereo unspecified) it was 46.98%; in that of `Cc1ccc(N2CCC3(CN(Cc4cccs4)CCC3(F)F)C2)nn1` (stereo unspecified), -17.41%; in that of `Cc1cc(C)c2[nH]c(C(=O)NCCN3CCNC3=O)c(C)c2c1`, 8.76%. In the case of `CN(C)C[C@@H]1OC[C@H]2CN(Cc3ccoc3)CC[C@H]21` it was 0.13%; in that of `CN1CCC(N(C)CCC(=O)N2CCC(Oc3ccc(Cl)cc3)CC2)C1` (stereo unspecified), 8.75%. In the case of `COCC(=O)N1CCN(C(=O)C2CCCCC2)[C@@H](C(=O)OC)C1`, the INHIBITION stood at 72.68%. In the case of `CCn1c(N)nc2cc(C(=O)N3CCCOCC3)cnc21` it was 40.47%; in that of `N#Cc1c(Cl)nsc1N1CCN(CC2CCCCC2)CC1`, 29.89%. With `O=C(NCC1OCCc2cn(CC3CCOCC3)nc21)c1ccsc1` (stereo unspecified) the figure was -40.44%; with `c1ccc(CNCC2Cn3nnc(-c4ccncc4)c3CO2)nc1` (stereo unspecified), 2.87%.

`Cc1cc(NC(=O)Cn2cc(C#N)c(=O)c3cc(Br)ccc32)no1`: the INHIBITION is listed as 3.43%.

Consider `Cc1nc(C(=O)N2CCCCC2)nn1-c1ccccc1Cl`, for which the INHIBITION is given as 60.09%. Regarding `COCCC(=O)NC(C)(C(N)=O)c1cccc(Cl)c1` (stereo unspecified), the INHIBITION was 7.37%. In the case of `NC(=O)CC1CCN(C(=O)NCCc2ccc(Cl)s2)CC1` it was 15.47%. `Cc1occc1C(=O)N1CCC2(CCC(=O)N(CC(N)=O)C2)CC1`: the INHIBITION was -26.32%. With `CC1(C)CC(n2cc3nc(N4CCCC4)[nH]cc-3c2=O)CC(C)(C)N1` the figure was 6.2%; with `Cc1ccc(C(N)c2cccc(S(C)(=O)=O)c2)cc1` (stereo unspecified), 54.92%; with `CCN1CC2(CNCCN(C(=O)Nc3ccccc3)C2)CC1=O` (stereo unspecified), 17.77%. With `COCCN1CCCC1c1ccnc(-c2ccccc2)n1` (stereo unspecified) the figure was 14.3%. With `CCc1nc(CNC(C)(CO)C2CCCCC2)no1` (stereo unspecified) the figure was 17.89%. On to `COc1ccnc(N2CCC(OCCN3CCCCC3)C2)n1` (stereo unspecified), for which the INHIBITION is given as -53.64%. With `COCC1CC2(CCN(Cc3cccc(C#N)c3)CC2)CN1C(C)C` (stereo unspecified) the figure was -52.61%. With `O=C1C(NS(=O)(=O)c2ccc(F)cc2)CCN1Cc1ccccc1` (stereo unspecified) the figure was 38.76%. With `Cc1c(C2=NS(=O)(=O)N(C)C(C(=O)Nc3ccc(Br)cc3)=C2)cnn1C` the figure was 22.84%. Turning to `Cn1cc(C2CC3(CCN(C(=O)c4cccs4)CC3)NC2=O)cn1` (stereo unspecified), the INHIBITION worked out at -16.25%. With `FC(F)(F)c1nc(NC2CCc3ncnn3C2)c2ccccc2n1` (stereo unspecified) the figure was -8.8%. In the case of `COCCN1C[C@H]2CN(C(=O)c3ccc4c(c3)OCO4)CCN2C1=O` it was -2.66%; in that of `CC(C)Nc1cc(N2CCC(n3cc(CCO)nn3)CC2)ncn1`, 69.71%; in that of `Cn1cc(CN2CCc3nc(-c4ccccn4)nc(O)c3C2)cn1`, -21.74%. With `CC=C(C)C(=O)NS(=O)(=O)c1ccc(Cl)cn1` the figure was -40.56%. For `Cn1ccnc1CN1CCCN(C(=O)COC2CCCC2)CC1`, the INHIBITION came to 28.18%.

On to `Cc1cccc(CN2CCN(C(=O)c3cnc(C)[nH]c3=O)CC2)c1`, for which the INHIBITION was 43.15%.

For `CN1C[C@@H](NC(=O)C(C)(C)C)C[C@H]1C(=O)NCc1ncc[nH]1`, the INHIBITION is 67.85%. In the case of `Cc1cc(C(=O)NC(CC(C)C)C(=O)Nc2cc[nH]n2)c(C)o1` (stereo unspecified) it was -36.72%; in that of `COc1cccc2c1ccn2CCNC(=O)CC(C)C`, -55.67%. In the case of `CN(CC(O)CO)C(=O)c1coc(COc2cccc(F)c2)n1` (stereo unspecified) it was -5.13%; in that of `Cc1cc(C(=O)NCc2c(C)nn(C)c2C)nc(N2CCOCC2)n1`, -68.8%.

For `c1ccc2oc(N3CCn4c(nnc4C4CC4)C3)nc2c1`, the INHIBITION amounted to -45.42%. With `COc1cc2c(nn1)CCN(Cc1noc(CC(C)C)n1)C2` the figure was 65.76%; with `Cn1c(=NC(=O)CSCC(=O)Nc2nccs2)sc2ccccc21`, -29.3%; with `Cc1cc(C)n(CC2CCCCN2CCC(=O)Nc2cc(C)on2)n1` (stereo unspecified), 21.39%. Consider `CCC1CN(CC(=O)NCCN(CC)CC)c2ccccc2S1` (stereo unspecified), for which the INHIBITION was 18.23%. With `CC(C)NC(=O)N1CCc2onc(C(=O)NCCN(C)C)c2C1` the figure was 42.62%; with `Cc1nc2c(c(=O)[nH]1)CN(Cc1ccc3c(c1)CCCN3C)CC2`, 30.25%; with `CC(C(=O)Nc1ncccn1)N1CCC(n2ccnc2)CC1` (stereo unspecified), 61.56%.

As to `O=C1OCCN1Cc1ncnn1Cc1c(F)cccc1Cl`, the INHIBITION was 59.94%.

Take `O=C1CCCCCN1Cc1ncnn1Cc1c(F)cccc1Cl`: the INHIBITION worked out at 29.98%.

As for `Fc1cccc(Cl)c1Cn1ncnc1CSCCN1CCCC1`, the INHIBITION was determined as 2.76%. In the case of `O=S(=O)(NCc1ccc(S(=O)(=O)N2CCCC2)s1)c1ccc(Cl)c(Cl)c1` it was -7.01%; in that of `CCN1c2ccc(-c3cncn3CC(=O)NC(C)(C)C)cc2CC1C` (stereo unspecified), 51.57%. With `CCN1CCc2cc(-c3cncn3CC(=O)NC(C)(C)C)ccc21`, the INHIBITION is reported as 25.72%. In the case of `CC1Cc2cc(-c3cncn3CC(=O)NC(C)(C)C)ccc2N1C` (stereo unspecified) it was 37.4%. In the case of `CCN1CCCC(c2c(-c3ccccc3)ncn2Cc2cccnc2)C1` (stereo unspecified), the INHIBITION is given as -17.04%. In the case of `O=C(NCCCO)c1cc(-c2ccc3c(c2)CCO3)n[nH]1` it was -56.16%; in that of `CN(C)CCCNC(=O)c1cc(-c2ccc3c(c2)CCO3)n[nH]1`, -4.01%. With `O=C(NCCO)c1cc(-c2ccc3c(c2)CCO3)n[nH]1` the figure was 51.31%; with `CC1c2ncc(Cn3cccn3)n2CCN1Cc1ccc(F)cc1` (stereo unspecified), 17.24%; with `COCc1cc(N(C)Cc2cnccn2)nc(C(C)(C)C)n1`, 10.03%.

For `COCCC(=O)N1CCCC(CCC(=O)Nc2ccc(Cl)cc2)C1` (stereo unspecified), the INHIBITION is on record as -0.62%. Consider `O=C([C@H]1COC[C@H]2CN(c3ccncn3)C[C@H]21)N1CCCC1`, for which the INHIBITION was found to be 53.55%. With `O=C([C@@H]1COC[C@H]2CN(c3ccncn3)C[C@H]21)N1CCCCO1` the figure was 40.64%; with `O=C([C@@H]1COC[C@H]2CN(c3ccncn3)C[C@H]21)N1CCCC1`, 25.58%.
